Most compounds without a hit are left out; they make up all but 11% or so of the library.
NS1 function inh: qHTS Assay for Inhibitors of Influenza NS1 Protein Function | 0.4% of 270,000 active | AID 2326, 2010 | Potency, µM (doses to about 46.1 µM); calls by dose curve; further: actives are rising curves; nearly all actives have a fitted effect of over 50% in size
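S. cerevisiae expressing influenza A NS1, grown in glucose, washed, then diluted 1:100 into pH 6.0 -URA galactose medium with 23 nl compound. Growth recovery read as OD600; NS1-free strain serves as control.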
Pf growth 48h: Primary qHTS for delayed death inhibitors of the malarial parasite plastid, 48 hour incubation; AID 504832, 2011; Potency, µM (highest dose often 28.7 µM), actives largely listed as inhibitors; P. falciparum luciferase growth in erythrocytes, 48 h; 5.9% of 310,000 active
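Luciferase-expressing P. falciparum in infected erythrocytes (2% hematocrit, 0.1% parasitemia final) in RPMI 1640/0.5% Albumax were exposed to compound for 48 hours at 37 C, 5% CO2; growth read as luminescence.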
Sm TGR inh: qHTS Assay for the Inhibitors of Schistosoma Mansoni Peroxiredoxins | Schistosoma mansoni thioredoxin glutathione reductase (TGR), Q962Y6 | purified TGR, DTNB reduction, TNB absorbance 405 nm | Potency, µM (highest dose often 114 µM), hits mostly inhibitors | 3% of 360,000 active | AID 485364, 2010; further: nearly all actives have a fitted effect of over 60% in size
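TGR 20 nM + NADPH 100 uM (dispensed conc.), cpd preinc 15 min RT; start with NADPH (500 uM addition) then DTNB (15 mM addition). Kinetic TNB absorbance, 405 nm filter. Four-parameter Hill fit across titration.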
Pf growth 96h: Primary qHTS for delayed death inhibitors of the malarial parasite plastid, 96 hour incubation; 6.9% of 320,000 active; Potency, µM (series often up to 28.7 µM), actives largely listed as inhibitors; P. falciparum luciferase reporter growth, 96 h
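P. falciparum expressing integrated firefly luciferase, in erythrocytes at 2% hematocrit, 0.05% parasitemia, incubated with compounds 96 h at 37 C, 5% CO2. Growth inhibition read as loss of luminescence; two-generation exposure targets delayed-death apicoplast inhibitors.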
AMA1-RON2 inh: qHTS for Inhibitors of AMA1-RON; Towards Development of Antimalarial Drug Lead: Primary Screen | Plasmodium falciparum AMA1 (3D7) - RON2 peptide interaction | AlphaScreen AMA1-biotinylated RON2 peptide binding | Potency, µM (highest dose often 58.2 µM), hits mostly inhibitors | 0.2% of 360,000 active; further: nearly all actives have a fitted effect of over 45% in size
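AMA1 (3D7) with his tag at 25 nM final met compounds first, then biotinylated RON2 peptide at 25 nM; detection used donor plus acceptor beads, 10 µg/mL apiece, read by AlphaScreen after 30 min at room temperature.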
Hits are given with their value; n = inactive; u = inconclusive; x = no result given; [ ] = dose if it differs, or a comment. Unless noted, the call rests on the fitted dose curve; in most records, active means well fitted curve in the direction sought with a large enough effect; inconclusive means small, poorly fitted or top-dose-only effect, or another doubt; inactive means no such curve, though single readings can be large; an effect the other way counts as inactive or inconclusive.

SMILES | NS1 function inh | Pf growth 48h | Sm TGR inh | Pf growth 96h | AMA1-RON2 inh
Cc1cc(C)cc(NS(=O)(=O)c2ccc3c(c2)C(C)(C)C(=O)N3C)c1 | n | n | n | u | n
COc1ccc(C(CC(=O)N2CCCC2)c2c(OC)cc(OC)c3c(-c4ccccc4)cc(=O)oc23)cc1 (centres undefined) | n | 9.3µM | n | u | n
COc1ccc(NC(=S)N(CCCN2CCC(C)CC2)Cc2cccs2)cc1 | x | n | n | 5.9µM | n
COc1cc2c(cc1OC)C1O[C@](c3ccsc3)(C2)OC2=C1C(=O)OC1(CCCCC1)C2 | n | u | u | 1.35µM | x
COc1cc2c(cc1OC)C(c1cc3ccc(C)cc3[nH]c1=O)N(C(=O)c1ccco1)CC2 (centres undefined) | n | 13µM | n | n | n
CCOC(=O)c1c(C)n(-c2ccc(F)cc2)c2ccc(O)cc12 | n | 2.6µM | n | n | n
CC(C)(C)NC(=O)c1cc(C(C)(C)C)c(O)c(C(C)(C)C)c1 | n | u | n | 9.3µM | n
CN1/C(=C/C(=O)c2cccs2)Sc2ccccc21 | n | x | n | n | x
O=C(c1cc(Sc2ccc(Cl)cc2)nc2ccccc12)N1CCN(c2ccccn2)CC1 | x | 12µM | n | n | n
COc1cccc([C@@H]2CC=C(C(=O)O)[C@H](c3cccc(Cl)c3)N2S(=O)(=O)c2ccc(C)cc2)c1 | x | u | n | 12µM | n
COc1ccc(C(CC(=O)N2CCCCC2)c2c(OC)cc(OC)c3c(-c4ccccc4)cc(=O)oc23)cc1 (centres undefined) | n | 12µM | u | 13µM | n
Cc1ccc(S(=O)(=O)N(C)/N=C/c2ccc(N(C)C)cc2)cc1 | n | x | n | n | 25.1µM
CNC(=S)N/N=C/c1cn(CCOc2ccc(OC)cc2)c2ccccc12 | u | u | n | 5.86µM | n[2.32 µM]
COC(=O)C1=C(c2ccc(OC(F)(F)F)cc2)C[C@@H]2CC[C@H]1N2C(=O)NCc1cccc2ccccc12 | x | 1.65µM | n | 1.85µM | n
CCN(CC)c1ccc(C(=O)NNC(=O)c2cccn2C)cc1 | x | n | n | n | n
CCc1cccc(NC(=O)CSc2nc3c(c(=O)[nH]2)CCCC3)c1 | n | n | n | 8.28µM | x
COc1ccc(S(=O)(=O)Cc2ccc(C(=O)NCCCN3CCc4ccccc4C3)o2)cc1 | n | x | 44.7µM | u | n
CCN1CCN(C(c2ccc(C(F)(F)F)cc2)c2ccc3cccnc3c2O)CC1 (centres undefined) | n | x | n | u | n
COc1ccc(NC(=O)NC2CCCc3ccccc32)cc1OC (centres undefined) | n | n | n | n | n
O=C(O)Cc1sc(Nc2ccc(F)cc2)nc1-c1cccs1 | x | n | n | n | n
CCOc1ccc(CC(=O)Nc2c(C(=O)c3ccc(F)cc3)oc3ccccc23)cc1OCC | x | x | n | x | x
COc1ccc2oc(C(=O)OCC(=O)N3CCN(S(=O)(=O)c4ccccc4)CC3)c(C)c2c1 | x | u | n | n | n
Cc1ccc(CNc2ccc(S(=O)(=O)N3CCOCC3)cc2[N+](=O)[O-])cc1 | n | n | n | 10µM | n
N#Cc1c(/N=C/c2ccccc2)oc(-c2ccccc2)c1-c1ccccc1 | n | u | n | n | n
COc1ccc(CC(C)N2CCN(Cc3ccccc3)CC2)cc1OC (centres undefined) | n | n | n | u | n
SMILES | NS1 function inh | Pf growth 48h | Sm TGR inh | Pf growth 96h | AMA1-RON2 inh
CCOC(=O)c1sc(NC(=O)c2cc3n(n2)C(C(F)(F)F)CC(c2cccs2)N3)c(C(=O)OCC)c1C (centres undefined) | n | u | n | u | n
O=C(O)C1=CC2c3ccccc3C1c1ccccc12 | n | n | n | 10.4µM | n
O=C(NNC1=C(C(=O)C(F)(F)F)CCC1)c1ccc(Cl)cc1 | n | n | n | 2.9µM | n
CC1CCC(C(C)C)C(OCC(O)CN2CCOCC2)C1 (centres undefined) | n | n | n | x | n
O=c1[nH]c(=O)n(Cc2ccc(F)cc2)c(O)c1C=Nc1ccc(Cl)cc1 | x | n | u | n | n
CCN(CC(=O)Nc1ccc(NC(C)=O)cc1)C(=O)c1ccc(S(=O)(=O)N2CCCC2)cc1 | x | x | x | x | n
CCOC(=O)c1ccc(NC(=O)NCc2ccccc2OC)cc1 | n | u | n | 13.1µM | n
COc1ccc(C2SCC(=O)N2CCc2ccc(OC)c(OC)c2)cc1 (centres undefined) | n | u | n | n | n
O=C1NNC(c2ccccc2)=N/C1=C\c1ccco1 | n | n | 20µM | n | n
CCCc1cc(=O)[nH]c(SCCN2C(=O)c3ccccc3C2=O)n1 | x | n | n | n | n
Cc1cccc(NS(=O)(=O)c2cccc(C(=O)NCC(c3ccco3)N3CCCCC3)c2)c1 (centres undefined) | x | u | n | 15µM | n
COc1ccc(S(=O)(=O)N2CCN(Cc3cccc([N+](=O)[O-])c3)CC2)cc1 | x | x | x | x | n
CCOC(=O)N1CCN(C(=O)c2cn(CC(C)C)c(=O)c3c2c2ccccc2n3C)CC1 | n | 10µM | n | n | n
CCOc1ccc(Nc2c(S(=O)(=O)c3ccccc3)cnc3ccc(F)cc23)cc1 | x | x | n | x | x
COc1ccc(S(=O)(=O)Cc2ccc(C(=O)NCc3ccco3)o2)cc1 | n | x | 39.8µM | n | n
C=CCSc1nnc(N2C(=O)C(O)=C(C(=O)c3ccco3)C2c2ccccc2F)s1 (centres undefined) | n | n | 11µM | n | n
COc1ccc(C(CNC(=O)c2ccc(NS(=O)(=O)c3ccc(F)c(C)c3)cc2)N2CCOCC2)cc1 (centres undefined) | x | 10µM | n | n | n
O=C(COc1coc(CN2CCc3ccccc3C2)cc1=O)Nc1cccc(F)c1 | x | n | n | 4.65µM | n
COC(=O)c1cc(OC)c(OC)cc1NC(=S)Nc1cccc(Cl)c1 | n | n | n | 13µM | n
CCCSc1nnc(N2C(=O)C(O)=C(C(=O)c3ccco3)C2c2ccccc2F)s1 (centres undefined) | n | n | 7.1µM | n | n
O=C(Nc1nc(-c2ccco2)cs1)c1ccccc1 | n | x | n[11.4 µM] | n | n
CN(C)S(=O)(=O)c1cccc(NC(=O)c2cccc(S(=O)(=O)N3CCc4ccccc43)c2)c1 | x | 5.9µM | n | 9.3µM | n
COC(=O)CN1C(=O)[C@H]2[C@@H](c3ccc(C)o3)N3C(=O)CN(Cc4ccccn4)C(=O)[C@@]3(Cc3ccccc3)[C@H]2C1=O | n | u | u | u | n
CCOC(=O)c1[nH]c(=O)[nH]c1COC(=O)c1cc2ccccc2o1 | n | n | 4.5µM | n | n
CCOc1ccc(C2C(C#N)=C(N)Oc3c2c(=O)oc2ccccc32)cc1 (centres undefined) | n | n | n | u | n
SMILES | NS1 function inh | Pf growth 48h | Sm TGR inh | Pf growth 96h | AMA1-RON2 inh
COc1ccc(S(=O)(=O)N2CCOCC2)cc1Cl | n | x | n | u | n
CN1/C(=C\C(=O)C[n+]2ccc(C(=O)c3ccccc3)cc2)C(C)(C)c2ccccc21 | x | 2.08µM | n | 7.38µM | n
COc1ccc(NC(=O)CSCc2cnn(-c3ccccc3)c2-n2cccc2)cc1 | x | x | n | x | x
C=C(C)COc1ccc(-c2nc(N)ncc2Oc2ccccc2OC)c(O)c1 | n | u | n | u | n
Cn1cnnc1SCC(=O)Nc1ccc(C#N)cc1 | x | x | n | x | x
Cc1c(C(=O)N(C)c2cccc(Cl)c2)cnn1-c1ccccc1 | n | 9.28µM | n | u | n

Screening data as filed in PubChem BioAssay.
